From PubChem BioAssay (NCI) come the findings set out here.

The panel holds about 83,000 compounds, 20% with a hit somewhere; the sample as a whole holds those more often.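 Single-concentration screen, 48 h exposure, 96-well plates. Endpoint: percent growth. Below 10 = active.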 Unmarked numbers belong to inactive results. The source made the active and inactive calls.

Test systems include HCT-15 colon; HT29 colon; SNB-75 CNS; SNB-19 CNS; U251 CNS; PC-3 prostate; SK-MEL-5 melanoma; UACC-62 melanoma; LOX IMVI melanoma; SK-MEL-28 melanoma; SK-MEL-2 melanoma; EKVX NSCLC; SN12C renal; UO-31 renal; TK-10 renal; ACHN renal; CAKI-1 renal; A498 renal; CCRF-CEM leukemia; MOLT-4 leukemia.
Assay in all cases: NCI-60 one-dose screen, 48 h (100 = growth as untreated, 0 = no growth, -100 = all killed)
Common to all, as to details: 10 µM unless noted

Regarding `COc1ccc(-c2cnc3c(-c4cccc5ncccc45)cnn3c2)cc1`, the growth in the test with HCT-15 colon was 71.6%; in the test on HT29 colon, 43.5%; in the test on SNB-75 CNS it was -13.1% (active); in the test with SNB-19 CNS, 5.29% (active); in the test on U251 CNS it was 16.3%; in the test with PC-3 prostate, 50.6%. Further, the growth is 22.3% in the test with SK-MEL-5 melanoma; 54.2% with UACC-62 melanoma; 72.4% in the test on LOX IMVI melanoma; 58.1% in the test on SK-MEL-28 melanoma; 76.1% with SK-MEL-2 melanoma; 80% in the test on EKVX NSCLC. The growth is 37.8% with SN12C renal; 55.4% with UO-31 renal; 61.7% in the test with TK-10 renal; 7.66% (active) in the test on ACHN renal; 32.2% in the test with CAKI-1 renal; 16.1% with A498 renal. In the test with CCRF-CEM leukemia, the growth is 98.4%.
On to `COc1cc2cc(Oc3cccc(NC(=O)Nc4cc(C(F)(F)F)cc(C(F)(F)F)c4)c3)c(C)nc2cc1OC`, for which the growth in the test on HCT-15 colon was 2.75% (active); in the test with HT29 colon, 4.89% (active); in the test with SNB-75 CNS, 9.73% (active); in the test on SNB-19 CNS it was 15.5%; with U251 CNS, -26.5% (active); with PC-3 prostate it was 6.82% (active). Besides, the growth in the test on SK-MEL-5 melanoma is -58.5% (active); with UACC-62 melanoma it was -34.6% (active); in the test with LOX IMVI melanoma it was 1.98% (active); in the test on SK-MEL-28 melanoma it was 7.66% (active); in the test with SK-MEL-2 melanoma, -30.4% (active); with EKVX NSCLC, 2.88% (active). Moreover, the growth in the test on SN12C renal is 7.69% (active); in the test with UO-31 renal, 11.6%; in the test on TK-10 renal it was 13.2%; in the test with ACHN renal, 5.82% (active); with CAKI-1 renal it was 6.4% (active); in the test on A498 renal, -11.5% (active). Besides, the growth with CCRF-CEM leukemia is 0.186% (active).
Take `CN(CCN(C)c1ccc(C(=N)N)cc1)c1ccc(C(=N)N)cc1`: the growth in the test on HCT-15 colon was 102%; with HT29 colon it was 108%; with SNB-75 CNS, 99.6%; with SNB-19 CNS, 121%; with U251 CNS, 95.4%; in the test with PC-3 prostate, 81.3%. Also, the growth is 92% in the test with SK-MEL-5 melanoma; 78.7% in the test with UACC-62 melanoma; 99.9% in the test on LOX IMVI melanoma; 108% with SK-MEL-28 melanoma; 94.4% in the test on SK-MEL-2 melanoma; 94.4% in the test on EKVX NSCLC. Besides, the growth was 74.3% with SN12C renal; 79.8% in the test with UO-31 renal; 115% with TK-10 renal; 105% in the test with ACHN renal; 68.6% in the test on CAKI-1 renal; 71.4% in the test with A498 renal. In addition, in the test with CCRF-CEM leukemia, the growth was -72% (active).
Turning to `COc1ccc(C(=O)CC#N)cc1`, the growth is 112% with HCT-15 colon; 126% with HT29 colon; 95.5% in the test with SNB-75 CNS; 103% with SNB-19 CNS; 100% in the test on U251 CNS; 105% in the test with PC-3 prostate. For the same compound, the growth in the test with SK-MEL-5 melanoma is 97.9%; in the test with UACC-62 melanoma it was 105%; in the test on LOX IMVI melanoma it was 94.7%; in the test on SK-MEL-28 melanoma it was 114%; in the test with SK-MEL-2 melanoma, 134%; in the test on EKVX NSCLC it was 126%. Moreover, the growth is 94.1% with SN12C renal; 105% in the test on UO-31 renal; 137% with TK-10 renal; 108% in the test on ACHN renal; 127% with CAKI-1 renal; 109% with A498 renal.
In the case of `CC1(C)NCCC[C@]2(C)[C@H]3CC[C@@H]4[C@H]5[C@H](C(=O)/C=C/c6ccco6)CC[C@]5(CO)CC[C@@]4(C)[C@]3(C)CC[C@@H]12`, the growth is 59.1% in the test with HCT-15 colon; 106% in the test with HT29 colon; 83% in the test with SNB-75 CNS; 94.2% in the test with SNB-19 CNS; 82% in the test on U251 CNS; 62.4% in the test with PC-3 prostate. Further, the growth with SK-MEL-5 melanoma was 93.4%; in the test on UACC-62 melanoma it was 87.8%; with LOX IMVI melanoma it was 74.8%; with SK-MEL-28 melanoma, 104%; in the test with SK-MEL-2 melanoma, 117%; in the test on EKVX NSCLC, 101%. Besides, the growth in the test on SN12C renal was 82.1%; with UO-31 renal, 67.3%; in the test on TK-10 renal, 9.01% (active); in the test on ACHN renal, 99.6%; with CAKI-1 renal it was 76.1%; with A498 renal, 51.3%. In addition, the growth in the test on CCRF-CEM leukemia is 74.6%.
For the compound `COc1ccc(C(=O)c2nc3ccccc3n2CC(=O)c2ccc(F)cc2)cc1`, the growth in the test on HCT-15 colon was 56%; in the test with HT29 colon it was 55%; in the test on SNB-75 CNS, 59.6%; in the test with SNB-19 CNS, 95.6%; with U251 CNS, 90.5%; with PC-3 prostate it was 83.2%. For the same compound, the growth in the test with SK-MEL-5 melanoma is 88%; in the test with UACC-62 melanoma, 65.3%; with LOX IMVI melanoma, 94.5%; in the test on SK-MEL-28 melanoma, 80.2%; in the test with SK-MEL-2 melanoma, 72.4%; in the test on EKVX NSCLC, 190%. In addition, the growth in the test with SN12C renal was 92.7%; in the test with UO-31 renal, 88.3%; with TK-10 renal it was 84.2%; in the test with ACHN renal, 105%; in the test on CAKI-1 renal, 115%; in the test with A498 renal, 116%. Moreover, the growth with CCRF-CEM leukemia was 79.6%; with MOLT-4 leukemia, 74.8%.
Consider `Cn1c(N2NC(=O)C(N=Nc3ccc(S(N)(=O)=O)cc3)C2=O)nc(-c2ccco2)c(C#N)c1=O` (stereo not drawn), for which the growth was 61.7% with HCT-15 colon; 85.3% in the test on HT29 colon; 64.5% with SNB-75 CNS; 99.7% with SNB-19 CNS; 96.9% in the test with U251 CNS; 82.9% in the test with PC-3 prostate. Also, the growth in the test on SK-MEL-5 melanoma is 98%; in the test with UACC-62 melanoma, 83.5%; in the test on LOX IMVI melanoma it was 76.8%; in the test with SK-MEL-28 melanoma, 102%; with SK-MEL-2 melanoma it was 117%; in the test on EKVX NSCLC it was 107%. For the same compound, the growth was 92.6% in the test with SN12C renal; 63.2% with UO-31 renal; 131% in the test on TK-10 renal; 81.6% in the test on ACHN renal; 69.8% in the test on CAKI-1 renal; 122% in the test with A498 renal. Moreover, in the test on MOLT-4 leukemia, the growth is 4.74% (active).
Turning to `C=C(CBr)[C@@H]1CC[C@]2(COC(C)=O)CC[C@]3(C)[C@H](CC[C@@H]4[C@@]5(C)CCCNC(C)(C)[C@@H]5CC[C@]43C)[C@@H]12`, the growth in the test with HCT-15 colon is 24.8%; in the test with HT29 colon it was 29.1%; in the test with SNB-75 CNS, 79.8%; in the test with SNB-19 CNS, 64.2%; in the test on U251 CNS, 37%; in the test on PC-3 prostate, 12.9%. In addition, the growth is 19.9% in the test with SK-MEL-5 melanoma; 24.8% in the test with UACC-62 melanoma; 23.5% in the test on LOX IMVI melanoma; 60.7% in the test with SK-MEL-28 melanoma; 59.4% in the test with SK-MEL-2 melanoma; 46.9% with EKVX NSCLC. Also, the growth in the test with SN12C renal was 48%; in the test with UO-31 renal it was 29.6%; with TK-10 renal it was 41.1%; with ACHN renal, 39.5%; in the test on CAKI-1 renal, 37.5%; in the test on A498 renal, 49.4%. Moreover, the growth is 33.8% with CCRF-CEM leukemia and 10.9% in the test with MOLT-4 leukemia.
